Sampled rows, rich in hits. Any-hit rate of the full collection: about 1.2%.
NSD2 inh: inhibitors of human histone methyltransferase NSD2. O96028. NSD2 peptide methylation, AlphaScreen, 120 min. inhibition, % at 12.5 µM. 310,000 tested, 0.54% active. AID 743445; in the data active = inhibition above about 50%
Target sequence (O96028 whole entry, looked up): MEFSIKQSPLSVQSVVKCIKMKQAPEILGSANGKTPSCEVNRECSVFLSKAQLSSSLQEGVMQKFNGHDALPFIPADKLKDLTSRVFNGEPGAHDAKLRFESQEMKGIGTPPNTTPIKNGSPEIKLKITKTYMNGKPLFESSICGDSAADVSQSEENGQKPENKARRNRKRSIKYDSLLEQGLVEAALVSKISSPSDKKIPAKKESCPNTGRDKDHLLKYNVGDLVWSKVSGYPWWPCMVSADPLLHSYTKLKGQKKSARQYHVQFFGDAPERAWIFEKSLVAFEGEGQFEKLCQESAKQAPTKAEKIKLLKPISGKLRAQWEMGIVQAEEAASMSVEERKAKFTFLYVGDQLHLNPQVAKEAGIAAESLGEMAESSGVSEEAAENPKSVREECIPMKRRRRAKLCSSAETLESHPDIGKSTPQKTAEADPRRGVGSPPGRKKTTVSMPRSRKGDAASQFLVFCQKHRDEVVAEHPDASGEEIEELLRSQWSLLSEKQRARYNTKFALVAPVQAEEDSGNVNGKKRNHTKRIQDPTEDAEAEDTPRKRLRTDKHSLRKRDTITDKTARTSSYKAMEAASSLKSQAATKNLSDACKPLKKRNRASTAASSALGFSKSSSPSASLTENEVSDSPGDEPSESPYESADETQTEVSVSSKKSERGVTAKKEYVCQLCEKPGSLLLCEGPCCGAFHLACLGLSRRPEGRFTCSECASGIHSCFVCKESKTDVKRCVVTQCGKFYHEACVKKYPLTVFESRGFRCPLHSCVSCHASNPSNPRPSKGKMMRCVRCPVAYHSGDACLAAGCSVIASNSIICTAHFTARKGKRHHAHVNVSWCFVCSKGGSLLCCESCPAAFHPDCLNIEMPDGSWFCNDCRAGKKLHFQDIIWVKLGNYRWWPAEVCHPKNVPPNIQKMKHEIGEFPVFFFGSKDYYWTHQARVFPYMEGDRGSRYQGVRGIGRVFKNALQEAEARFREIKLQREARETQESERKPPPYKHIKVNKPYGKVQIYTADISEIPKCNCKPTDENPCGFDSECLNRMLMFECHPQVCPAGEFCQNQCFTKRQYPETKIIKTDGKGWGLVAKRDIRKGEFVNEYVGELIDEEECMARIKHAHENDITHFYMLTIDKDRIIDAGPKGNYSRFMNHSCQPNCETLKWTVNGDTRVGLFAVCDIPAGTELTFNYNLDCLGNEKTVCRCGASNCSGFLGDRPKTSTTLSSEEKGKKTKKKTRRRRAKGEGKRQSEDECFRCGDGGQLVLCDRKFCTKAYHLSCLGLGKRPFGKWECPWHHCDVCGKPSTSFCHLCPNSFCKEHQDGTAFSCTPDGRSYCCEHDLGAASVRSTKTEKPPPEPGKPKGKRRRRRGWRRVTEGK
miR122 inh: miR-122 inhibition in Huh7 cells; Huh7 miR-122 Renilla luciferase sensor, 48 h; neutral wells = 0, positive control = 100; activation (reporter increase), % at 12.5 µM; 340,000 tested, 0.3% active; AID 602342;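 active = mean replicate activation score at least 90 and every replicate individually at or above 90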;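 also: higher luciferase means less miR-122 activity so hits act as miR-122 inhibitors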
Statin myotox sup: suppressors of simvastatin-induced myotoxicity in C2C12 myotubes. 330,000 tested, 0.78% active. ATP luminescence, 48 h; scaled: DMSO 0, geranylgeraniol control 100. rescue of ATP level, % at 7.49 µM;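 active = mean ATP rescue above about 67%, or every replicate alone reaching that limit, limit read from the data, passing the limit was not always enough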;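 also: myotubes were challenged with 10 µM simvastatin during compound exposure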
PglD DTNB: PglD (C. jejuni) enzyme inhibition. purified PglD enzyme, DTNB colorimetric CoA detection. inhibition, % at 12.5 µM. 360,000 tested, 0.098% active. AID 602405; in the data active = inhibition above about 16%, passing the limit was not always enough
AlphaScreen art: counter-screen for NSD2 inhibitors: AlphaScreen artifacts; shares compounds with NSD2 inh; AlphaScreen artifact counterscreen, preloaded methylated H4 peptide; AC35, µM (titrated, usually from 10 µM); 1,500 tested, 9.4% active; call rule not given here
Of the large screens only hits and unclear results are named; the others gave an inactive call (follow-up assays come after a bar, where shown).

CCOc1ccc(-n2c(SCC(=O)N3CCCC3)nc3ccccc3c2=O)cc1	none (no result: miR122 inh, Statin myotox sup, PglD DTNB)
COc1cc(/C=N/N=C2/C(=O)Nc3ccccc32)cc(OC)c1O	NSD2 inh 67 (no result: miR122 inh, Statin myotox sup, PglD DTNB) | AlphaScreen art inactive
Cc1noc(C)c1S(=O)(=O)Nc1ccc2c(c1)CC(=O)N([C@@H](C)CO)C[C@@H](C)[C@H](CN(C)C(=O)Nc1ccccc1)O2	none (no result: NSD2 inh, PglD DTNB)
CC(Oc1ccc(Cl)cc1Cl)C(=O)NC(Cc1ccccc1)C(=O)O (configuration not stated)	NSD2 inh 53 (no result: PglD DTNB) | AlphaScreen art inactive
CC(C)CCCN1C(N(C)C)=NC[C@@H]1C	none (no result: NSD2 inh)
COC(=O)c1ccc(/C=N/N2CCN(Cc3ccccc3)CC2)cc1	NSD2 inh 52 (no result: Statin myotox sup, PglD DTNB) | AlphaScreen art inactive
COc1cc(/C=C2\SC(=S)N(Nc3ccccc3)C2=O)ccc1O	none (no result: miR122 inh, Statin myotox sup)
O=C(Nc1cc(F)ccc1F)N[C@@H]1CC[C@H](CCn2cc(C3CC3)nn2)O[C@@H]1CO	none (no result: NSD2 inh)
COC(=O)C[C@@H]1C=C[C@H](NS(=O)(=O)c2ccccc2F)[C@@H](CO)O1	none (no result: NSD2 inh)
C[C@@H]1CC=C[C@H]2[C@H]1C(=O)N(Cc1ccccc1)[C@H]2c1ccc(F)c(-c2ccc(N(C)C)cc2)c1	none (no result: NSD2 inh)
Cc1cc(/C=C(/C#N)c2nc3ccccc3[nH]2)c(C)n1-c1cc(C(=O)O)cc(C(=O)O)c1	NSD2 inh 76.2 (no result: miR122 inh, Statin myotox sup, PglD DTNB) | AlphaScreen art inactive
CNC[C@H]1Oc2ccc(NS(=O)(=O)c3cn(C)cn3)cc2CC(=O)N([C@@H](C)CO)C[C@H]1C	none (no result: NSD2 inh)
CC(C)NC(=O)Nc1ccc2c(c1)C(=O)N([C@@H](C)CO)C[C@H](C)[C@@H](CN(C)C(=O)Nc1ccc3c(c1)OCO3)OCCCC[C@H](C)O2	none (no result: NSD2 inh, Statin myotox sup)
N#Cc1cnn(Cc2ccc(Cl)cc2)c1N	none
COc1cc(NS(=O)(=O)c2ccc(NC(=S)NC(=O)/C=C/c3ccco3)cc2)ncn1	NSD2 inh 150 | AlphaScreen art inactive
COc1ccc(NC(=O)N(C)C[C@H]2Oc3ccc(NC(=O)C4CCCCC4)cc3CC(=O)N([C@@H](C)CO)C[C@H]2C)cc1	none (no result: NSD2 inh)
Cc1cccc(/C=N/NC(=O)C(C)Nc2cccc3ccccc23)n1 (configuration not stated)	NSD2 inh 103.5 | AlphaScreen art inactive
CC(=O)c1ccc(OCC(C)C)c(CC(C(N)=O)C(N)=O)c1	none (no result: miR122 inh, Statin myotox sup, PglD DTNB)
CCN1C(=O)/C(=C\c2ccc(-c3ccc([N+](=O)[O-])cc3OC)o2)SC1=Nc1cccc(C(=O)O)c1	NSD2 inh 60.5 (no result: miR122 inh, Statin myotox sup, PglD DTNB) | AlphaScreen art inactive
Cc1[nH][nH]c(=O)c1C(c1ccc(-c2ccc(F)cc2)o1)c1c(C)[nH][nH]c1=O	NSD2 inh 156 (no result: miR122 inh, Statin myotox sup, PglD DTNB) | AlphaScreen art inactive
CC1CCCN(S(=O)(=O)c2ccc(NC(=O)CN3CCN(C)CC3)cc2)C1 (configuration not stated)	NSD2 inh 90 | AlphaScreen art inactive
COC(=O)C[C@@H]1CC[C@@H]2[C@@H](COc3ccc(NC(=O)Nc4cc(C)cc(C)c4)cc3C(=O)N2C)O1	none (no result: NSD2 inh, miR122 inh)
COC(=O)[C@@H]1[C@@H](CO)[C@@H]2Cn3c(ccc(-c4cccc(C(=O)N(C)C)c4)c3=O)[C@@H]2N1C	none (no result: NSD2 inh)
O=C1CS/C(=N/N=C/c2ccccc2OS(=O)(=O)c2ccccc2)N1	none (no result: PglD DTNB)
Cc1nn(-c2cc(N3CCCCC3)ccc2N)c(=O)c2ccccc12	none (no result: PglD DTNB)
CCCOc1ccc(C(C)=O)cc1CC(C(N)=O)C(N)=O	NSD2 inh 135 | AlphaScreen art inactive
COc1ccc(NC(=O)Nc2ccc3c(c2)C(=O)N([C@@H](C)CO)C[C@@H](C)[C@@H](CN(C)Cc2ccc(C(F)(F)F)cc2)O3)cc1	none (no result: NSD2 inh)
CCCC(=O)Nc1ccc2c(c1)OC[C@H](C)N(C(=O)c1ccncc1)C[C@@H](C)[C@H](OC)CN(C)C2=O	none (no result: NSD2 inh)
COc1ccc(S(=O)(=O)N(C)C[C@@H]2Oc3ccc(NS(=O)(=O)c4c(C)noc4C)cc3C(=O)N([C@@H](C)CO)C[C@@H]2C)cc1	none (no result: NSD2 inh)
COc1cc(/C=C2\C(=O)ON=C2c2ccc(Cl)cc2)ccc1O	NSD2 inh 60.9 (no result: miR122 inh, Statin myotox sup, PglD DTNB) | AlphaScreen art inactive
CN1C(=O)CC(N2CCN(C(c3ccccc3)c3ccccc3)CC2)C1=O (configuration not stated)	none (no result: Statin myotox sup)
COc1ccc(NC(=O)CSc2nc3nc(-c4cccs4)cc(C(F)(F)F)c3c(=O)[nH]2)c(OC)c1	none
CC(C)NC(=O)N(C)C[C@H]1Oc2c(NS(=O)(=O)c3ccc(Cl)cc3)cccc2C(=O)N([C@H](C)CO)C[C@@H]1C	none (no result: NSD2 inh)
CC(C)CNC(=O)c1cnn2c(C(F)(F)F)cc(C(F)(F)F)nc12	NSD2 inh 53.5 (no result: Statin myotox sup) | AlphaScreen art inactive
Cc1[nH][nH]c(=O)c1C(c1ccc(-c2ccc(C(=O)O)cc2)o1)c1c(C)[nH][nH]c1=O	NSD2 inh 89 (no result: miR122 inh, PglD DTNB) | AlphaScreen art inactive
O=[N+]([O-])c1ccc(N(CC(O)CN2CCCCC2)S(=O)(=O)c2ccccc2)cc1 (configuration not stated)	NSD2 inh 67.7 | AlphaScreen art inactive
Cc1noc(C)c1NC(=O)N(C)C[C@H]1Oc2c(NC(=O)Nc3ccc(C(F)(F)F)cc3)cccc2C(=O)N([C@H](C)CO)C[C@H]1C	none (no result: NSD2 inh)
C[C@H](CO)N1C[C@H](C)[C@H](CN(C)Cc2ccc(C(=O)Nc3ccccc3N)cc2)Oc2ccc(NC(=O)Nc3ccccc3)cc2C1=O	none (no result: NSD2 inh)
CNC[C@@H]1OCCCC[C@@H](C)Oc2ccc(NC(=O)CCC(F)(F)F)cc2C(=O)N([C@@H](C)CO)C[C@H]1C	none (no result: NSD2 inh)
NC1=C(Cl)C(=O)c2ccc(S(N)(=O)=O)cc2C1=O	NSD2 inh 114.0 | AlphaScreen art inactive
O=C(c1cc(F)c(F)cc1Cl)N1CCOCC1	none (no result: Statin myotox sup)
CCOc1ccccc1NC(=O)CSc1nc2nc(-c3cccs3)cc(C(F)(F)F)c2c(=O)[nH]1	NSD2 inh 84 (no result: PglD DTNB) | AlphaScreen art inactive
C/C=C/c1ccc2c(c1)O[C@@H](CN(C)C(=O)NC1CCCCC1)[C@H](C)CN([C@@H](C)CO)S2(=O)=O	none (no result: NSD2 inh)
CCO/C=C/C(=O)N(C)CCC#N	NSD2 inh 125.1 | AlphaScreen art inactive
CCCC(=O)Nc1ccc2c(c1)C(=O)N(C)[C@H]1CC[C@@H](CC(=O)O)O[C@H]1CO2	none (no result: NSD2 inh)
COc1ccc(CNC(=O)CCCSc2ccccc2)cc1	none
COc1cc(NCCCCC(C)N)c2nccc(C)c2c1 (configuration not stated)	NSD2 inh 129 | AlphaScreen art inactive
CCNCCC(CCC(C)C)c1ccc2c(c1)OCO2 (configuration not stated)	NSD2 inh 56.9 (no result: Statin myotox sup) | AlphaScreen art inactive
COc1ccc(/C=C2/C(=O)N(c3c(F)c(F)c(F)c(F)c3F)N=C2C)cc1	NSD2 inh 58.2 | AlphaScreen art inactive
C[C@H](O)C#Cc1ccc2c(c1)O[C@@H](CN(C)C(=O)C1CCCCC1)[C@@H](C)CN([C@@H](C)CO)S2(=O)=O	none (no result: NSD2 inh)
O=C(O)c1ccc(-n2cccc2/C=C2/NC(=O)N(c3ccccc3)C2=O)cc1	NSD2 inh 101.1 (no result: PglD DTNB) | AlphaScreen art inactive
Nc1nonc1C(=O)NCCNC(=O)c1ccccc1F	NSD2 inh 66.6 | AlphaScreen art inactive
CSCCC(NC(=O)c1ccccc1Cl)C(=O)NCC(c1ccc(F)cc1)N1CCOCC1 (configuration not stated)	NSD2 inh 140.7 | AlphaScreen art inactive
